The source holds several records for some structures; these can differ, active in one and inactive in another. Activity calls are given as the source filed them. How the source made its calls: active means hit-call score of the fitted dose curve at least 0.9, where 1 is the maximum; inactive means score below 0.9.
Experiment: CCTE_Mundy_HCI_Cortical_NOG_NeuriteLength: CCTE's Neurite Outgrowth Assay in rat cortical cells for Neurite Length, Mundy Lab (AID 2284213);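 on AC50: neurites imaged about 48 to 50 h after chemical exposure began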
Method: CCTE_Mundy_HCI_Cortical_NOG is a multiplexed, cell-based-readout assay that uses rat primary cortical cells with measurements taken at 50.33 hours after chemical dosing in a microplate: 96-well plate.CCTE_Mundy_HCI_Cortical_NOG_NeuriteLength is one of four components of the CCTE_Mundy_HCI_Cortical_NOG assay. It measures neurite outgrowth related to the neurite length using High Content Imaging of fluorescently labelled markers.[…] Using a type of morphology reporter, loss -of-signal activity can be used to understand developmental effects.
Exposure starts 2 hours post-plating by adding 10 ul of the working solution to 90 ul of media in the wells for a 1/10 dilution. Forty-eight hours after chemical treatment cells are fixed by direct addition of 100 ul of warm (37C) Dulbecco's phosphate buffered saline (DPBS) fixative solution containing 8% paraformaldehyde, 8% sucrose, and 0.1% of 3 mg/ml Hoechst 33342 into each well. Primary antibodies are prepared by dilution in Immunocytochemical Staining Buffer (ISB), 10X Dulbecco's PBS, 0.1% Saponin, 5% Bovine Serum Albumin, 0.5% NaN3 (Sodium Azide) and betaIII-tubulin (rabbit anti-betaIII-tubulin, 1:800) followed by Alexa Fluor-488 secondary (1:500) to label neuronal cell bodies and neurites. A Cellomics ArrayScan VTi HCS Reader is used for automated image acquisition and analysis of neurite outgrowth.

SMILES	outcome	AC50
CC(C)N(C(=O)COc1nnc(C(F)(F)F)s1)c1ccc(F)cc1	inactive	
CC[C@H](C)[C@H]1O[C@]2(C=C[C@@H]1C)C[C@@H]1C[C@@H](C/C=C(\C)[C@@H](O[C@H]3C[C@H](OC)[C@@H](O[C@H]4C[C@H](OC)[C@@H](O)[C@H](C)O4)[C@H](C)O3)[C@@H](C)/C=C/C=C3\CO[C@@H]4[C@H](O)C(C)=C[C@@H](C(=O)O1)[C@]34O)O2 (tested in a mixture with another compound)		8.48 µM (active)
CC1(c2ccc(Oc3ccccc3)cc2)OC(=O)N(Nc2ccccc2)C1=O (stereo not given)		61.3 µM (active)
O=S(=O)(O)C(F)(F)C(F)(F)C(F)(F)C(F)(F)C(F)(F)C(F)(F)C(F)(F)C(F)(F)F	inactive	
CCC(C)(C)C(=O)OC1=C(c2ccc(Cl)cc2Cl)C(=O)OC12CCCCC2	inactive	
COP(=O)(OC)OC=C(Cl)Cl	inactive	57.5 µM (active)
CNC(=O)CSP(=S)(OC)OC	inactive	
CC1(C)C(C=C(Cl)Cl)C1C(=O)OC(C#N)c1ccc(F)c(Oc2ccccc2)c1 (stereo not given)	inactive	79.7 µM (active)
O=C(O)COc1ccc(Cl)cc1Cl	inactive	
O=[N+]([O-])/N=C1\NCCN1Cc1ccc(Cl)nc1	inactive	
O=C(O)C(F)(F)C(F)(F)C(F)(F)C(F)(F)C(F)(F)C(F)(F)C(F)(F)F	inactive	
COP(=S)(OC)Oc1ccc([N+](=O)[O-])cc1		23.7 µM (active)
O=S1OCC2C(CO1)C1(Cl)C(Cl)=C(Cl)C2(Cl)C1(Cl)Cl (stereo not given)		23.8 µM (active)

— PubChem BioAssay (EPA / NIEHS)
